Screens (PubChem BioAssay)
This excerpt belongs to a sample that is enriched for hits.
CendR NRP1 mod: modulators of CendR peptide binding to NRP-1, primary screen, biochemical, fluorescence polarization, uHTS. hit rate 0.85% among 360,000. inhibition, % at 25 µM. FAM-RPARPAR peptide binding to NRP-1. AID 602438, 2012;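 active = inhibition or corrected inhibition above about 18%, plus a signal ratio from 0.5 to 1.5, limit read from the data, passing the limit was not always enough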
PDI turbidity: inhibitors of human PDI, primary screen, biochemical, turbidity, single point, plate reader; inhibition, % at 10 µM; Protein disulfide-isomerase (Homo sapiens), P07237; hit rate 0.052% among 350,000; PDI insulin aggregation turbidity, A650, 90 min;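 active = mean inhibition across replicates of 30% or more, whatever share of single replicates reach that level; inconclusive = mean inhibition below 30% while every single replicate reaches 30%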
ARNT-TACC3 inh: disruptors of ARNT/TACC3 protein interaction, primary screen, biochemical, AlphaScreen, single concentration; AlphaScreen His-ARNT PAS-B/GST-TACC3 binding, luminescence; TACC3 fragment carries E629A point mutation; AID 623870, 2012; Transforming acidic coiled-coil-containing protein 3 (Homo sapiens), Q9Y6A5; hit rate 0.66% among 390,000; inhibition, % at 9.99 µM;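 active = mean inhibition of replicates at least 50% and at least half of replicates each reaching 50%; inconclusive = half or more replicates reach 50% but mean below 50%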;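 also: 0% = complete ARNT plus TACC3 wells and 100% = ARNT alone without TACC3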
ALR inh: inhibitors of human ALR sulfhydryl oxidase, primary screen, biochemical, H2O2 detection, HRP-luminol luminescence, single point; hit rate 3.8% among 290,000; inhibition, % (concentration not given with the values); purified ALR, DTT oxidation; FAD-linked sulfhydryl oxidase ALR (Homo sapiens), P55789;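 active = mean replicate inhibition above about 79%, with every replicate also reaching it, limit read from the data; inconclusive = only one of the two criteria met; inactive = mean below limit and not every replicate reaching it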
Target sequence (P55789 whole entry, looked up): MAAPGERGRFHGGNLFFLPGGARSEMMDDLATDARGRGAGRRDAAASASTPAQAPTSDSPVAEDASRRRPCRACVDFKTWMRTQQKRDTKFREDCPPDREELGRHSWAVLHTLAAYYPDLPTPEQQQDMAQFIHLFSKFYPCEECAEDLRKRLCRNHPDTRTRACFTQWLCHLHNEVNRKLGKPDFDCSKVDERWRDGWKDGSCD
PglD DTNB: C. jejuni PglD acetyltransferase inhibitors, primary screen, biochemical, DTNB colorimetric, single point | inhibition, % at 12.5 µM | hit rate 0.098% among 360,000 | purified PglD enzyme, DTNB colorimetric CoA detection; in the data active = inhibition above about 16%, passing the limit was not always enough; inconclusive = no clear call, values can overlap the other calls
ERp5 block: inhibitors of ERp5-driven insulin aggregation, primary screen, biochemical, turbidity, absorbance 650 nm, single point; Protein disulfide-isomerase A6 (Homo sapiens), Q15084; 90 min; inhibition, % at 9.99 µM; hit rate 0.05% among 350,000; AID 651711, 2012;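 active = mean replicate inhibition above about 25%, with every replicate also reaching it, limit read from the data, passing the limit was not always enough; inconclusive = only one of those two criteria met; inactive = neither criterion met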
An asterisk follows results filed as active; ? = inconclusive; nt = no result given.

SMILES	CendR NRP1 mod	PDI turbidity	ARNT-TACC3 inh	ALR inh	PglD DTNB	ERp5 block
Cc1ccc(C2SCC(=O)N2Cc2ccccc2)cc1 (stereo unspecified)	1	-5	-1	3	-2	3
c1ccc2c(Nc3ccc4c(c3)OCCO4)c3c(nc2c1)CCCC3	11	5	18	90*	nt	0
C[C@@H]1CN([C@H](C)CO)C(=O)Cc2cc(NS(=O)(=O)c3ccc(Cl)cc3)ccc2O[C@H]1CN(C)C(=O)Nc1ccccc1	nt	nt	-7	nt	-3	0
O=C(COCc1cc(-c2ccc3c(c2)OCO3)on1)N1CCN(c2cccc(C(F)(F)F)c2)CC1	19*	-6	-4	-6	-3	3
Cc1ccnc(SCC(=O)c2ccc(Br)s2)n1	1	22	nt	85*	8	4
C[C@H]1CN([C@@H](C)CO)C(=O)c2cc(C#CC3CC3)cnc2O[C@H]1CN(C)Cc1ccccn1	nt	nt	31	nt	3	-4
O=C1c2ccccc2C(=O)c2c1ccc(O)c2O	83*	4	15	nt	4	1
O=C(O)CCN1C(=O)c2ccc(NC(=O)c3ccco3)cc2C1=O	21*	-1	-3	-2	4	6
COC(=O)/C(=C/c1cccnc1)NC(=O)c1ccccc1	2	-2	-11	-1	nt	-2
C[C@H](CO)N1C[C@H](C)[C@@H](CN(C)Cc2ccc(Oc3ccccc3)cc2)Oc2ccc(NC(=O)CCN3CCOCC3)cc2C1=O	nt	nt	5	nt	1	-1
CCCC#Cc1ccc2c(c1)O[C@@H](CN(C)C(=O)Nc1ccc(OC)cc1)[C@H](C)CN([C@H](C)CO)S2(=O)=O	nt	nt	2	nt	-2	7
CCCCNC(=O)c1onc(CSc2nc3ccccc3[nH]2)c1C(=O)NCCCC	3	2	-2	5	-2	0
Cc1ccc(C(=O)NC(=S)NNC(=O)c2cccc([N+](=O)[O-])c2)cc1	2	-6	11	99*	-2	1
O=S1(=O)N=C(Nc2ccc(O)cc2)c2ccccc21	-5	-4	nt	99*	nt	2
Cn1ccnc1SCC(=O)Nc1ccc2c(c1)COC2=O	2	2	0	99*	-3	nt
Cc1cc(C)c2oc(C(=O)NC3CCS(=O)(=O)C3)cc(=O)c2c1 (stereo unspecified)	2	5	-4	-2	-2	-4
COc1ccccc1-c1nnc2n1N=C(c1ccc(O)c(O)c1)CS2	-68	6	20	99*	-7	nt
O=C(c1c(O)cc(O)cc1O)C1c2c(cc(O)c3c2O[C@H](c2ccc(O)cc2)[C@@H](O)C3)OC1c1ccc(O)cc1 (stereo partly specified)	-35	53*	-67	99*	0	-1
COc1ccc(-c2ccc([C@H]3[C@@H](CO)N4C(=O)CN(Cc5ccccc5)C[C@@H]34)cc2)cc1	nt	nt	nt	nt	nt	13
COc1ccc(S(=O)(=O)N[C@@H]2CC[C@@H](CC(=O)N3CCN(c4ccccc4)CC3)O[C@H]2CO)cc1	nt	nt	0	nt	1	1
CCN(CC)CCn1c2c(c(SCC(=O)Nc3cc(OC)cc(OC)c3)nc1=O)CCC2	-1	-4	-10	96*	3	5
O=c1c(-c2ccc(O)cc2)coc2cc(OC3OC(CO)C(O)C(O)C3O)ccc12 (stereo unspecified)	-6	6	-3	99*	-1	6
Cc1ccc(-c2nc(CSCC(=O)N3CCOCC3)c(C)o2)cc1	8	0	0	99*	nt	nt
CC(=O)N1CCC(Nc2ccc(C)cc2)CC1	-3	nt	-3	98*	-6	-2
COCC#Cc1ccc([C@@H]2[C@@H](CO)N3C(=O)CN(C(=O)C4CCOCC4)C[C@H]23)cc1	nt	nt	nt	nt	nt	-7
SMILES	CendR NRP1 mod	PDI turbidity	ARNT-TACC3 inh	ALR inh	PglD DTNB	ERp5 block
O=C(N/N=C/c1cc2c(cc1Br)OCO2)c1cccnc1	-7	5	nt	-3	nt	5
COc1ccccc1CNC(=O)C[C@H]1CC[C@@H]2[C@H](COC[C@@H](O)CN2Cc2cccc(-c3ccncc3)c2)O1	nt	nt	15	nt	0	3
COc1ccc(-c2n[nH]c(=S)n2-c2ccc(C)cc2)cc1OC	-1	2	-3	89*	3	2
Cc1[nH]n(-c2ccccc2)c(=O)c1/C=N/n1c(C)nc2ccccc2c1=O	-6	18	31*	4	2	nt
Cc1ccc(CSCC2Nc3ccc(C(=O)N4CCN(c5cccc(C)c5)C(C)C4)cc3NC2=O)cc1 (stereo unspecified)	nt	nt	nt	14	nt	nt
O=C(C1CC1)N1CCN=C1SCc1ccccc1	-8	nt	nt	-1	-1	4
O=C(Nc1nnc(-c2ccccc2)o1)C1CCCN1S(=O)(=O)c1cccs1 (stereo unspecified)	-9	-4	45*	-6	1	0
O=C(C[C@@H]1CC[C@H]2[C@@H](COC[C@H](O)CN2C(=O)Nc2cccc(F)c2)O1)NCc1ccccc1Cl	nt	nt	0	nt	3	1
Cc1ccc(NC(=O)C2CCCN(S(=O)(=O)c3cnc[nH]3)C2)cc1C (stereo unspecified)	-12	0	-10	98*	-2	5
C[C@@H]1CN([C@@H](C)CO)C(=O)c2cc(NC(=O)Cn3cnnn3)ccc2O[C@@H]1CN(C)C(=O)Nc1ccc2c(c1)OCO2	nt	nt	-6	nt	8	1
CCc1ccc(CCC(=O)Nc2ccc(Cl)cc2)o1	13	7	-5	78*	-4	-1
C[C@H](CO)N1C[C@H](C)[C@@H](CN(C)C(=O)NC2CCCCC2)Oc2c(NC(=O)C3CCOCC3)cccc2C1=O	nt	nt	0	nt	1	2
Cc1ccc(CN(C)C(=O)COC(=O)CSc2ccc([N+](=O)[O-])cc2)cc1	2	3	3	-14	nt	-1
NC(=O)C1CCN(C(=O)COc2ccc(Nc3ccccc3)cc2)CC1	-11	4	4	99*	nt	-2
Cc1onc(-c2c(Cl)cccc2Cl)c1C(=O)NCCCN1CCOCC1	2	6	1	-2	2	nt
C[C@H]1CN([C@@H](C)CO)C(=O)c2cccc(NS(C)(=O)=O)c2O[C@@H]1CN(C)Cc1ccc(C(F)(F)F)cc1	nt	nt	4	nt	-3	3
COc1ccc(-c2cn(Cc3ccc(C(N)=O)cc3)c(-c3ccncc3)n2)cc1	4	-1	0	98*	9	-4
O=C(Nc1ccc(CN2CCOCC2)cc1)c1cc2ccccn2n1	3	nt	2	85*	1	3
C[C@@H]1CN([C@H](C)CO)C(=O)c2cc(C#CCN(C)C)cnc2O[C@H]1CN(C)C(=O)NC1CCCCC1	nt	nt	-7	nt	-1	-3
